About 3,700 (7%) of roughly 53,000 sequences were called active.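 Rule for the calls: active = gene knockdowns whose robust z-score for IL-1 alpha signal is at least 2 or at most -2, so actives lie on both sides; inactive = the rest.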 Shown is part of a subset that was picked to be rich in actives.

This test is described as follows: Components of the Cytosolic LPS Sensing Pathway: Gene Identification via Genome-wide siRNA Screen.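 Note: robust z of the log signal after scaling to non-targeting control siRNA wells of the plate.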 The following applies: RAW264.7 macrophages, IL-1a HTRF, actives lie on both sides, screened at 100 nM (by protocol), cells primed 5 h with Pam3CSK4 first. In short, it runs like this: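 Read-out: IL-1a HTRF on supernatant, divided by plate negative-control median ×100, log-transformed and converted to robust z-score. Cells were RAW264.7 given 100 nM siRNA, Pam3CSK4-primed 5 hours, then LipidA-transfected 24 hour.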
(In general: TR-FRET usually uses a lanthanide donor and a delayed reading to cut background.)
Regarding GGAUGAAGAACUCAGAGUGTT against Slc66a2, the z-score was -1.24 (inactive). GGGAAGGGAUCCUAUAUUUTT against Lsm12: the z-score was 0.158 (inactive). In the case of GGUCCAGAUAGACAUCCUGTT against Ralb, the z-score is 0.169 (inactive). Consider GGGCAUAGACAGUACCAGUTT against Clec2m, for which the z-score is -2.04 (active). For the sequence GGCAGUUAUGAUAAAGAUUTT against Slc25a16, the z-score was -0.896 (inactive). Take GAAGCUAGAAGAGAUUAAATT against Cep41: the z-score is 0.821 (inactive). Regarding GGAACUGGCCAAGUUUAAATT against Ing3, the z-score is 0.653 (inactive). Consider “GGAUUUGGAAAAUUGAUGCTT against Ahi1”, for which the z-score is 0.97 (inactive). GGGAUGUUUAGGUCACCUUTT against 4933434M16Rik: the z-score is -2.35 (active).

As for GGGAUAAUGCAUGUGAAAATT against Pdk3, the z-score is -0.292 (inactive).

Regarding GGUCUCACAAAAACAGUUCTT against Casq2, the z-score was -0.317 (inactive).

In the case of GGACAGACGUGCACUUAGATT against Garnl3, the z-score was 0.875 (inactive).

As for GGCUUUUUCCACAUGUGCCTT against Olfr514, the z-score was -2.29 (active).

As for CCGAUUGAAUUACUCAGCATT against Bcas2, the z-score was 0.226 (inactive). As for CGUUUUGUACAGAUAUACUTT against Fam3b, the z-score is -0.571 (inactive). Regarding GGCCAAAGCUGAUAUGACATT against Ankef1, the z-score is 2.23 (active).

As to CCAAAGAUGCUCCUCACCUTT against Olfr197, the z-score is -0.158 (inactive). The value for GCAAUGGAACCACCUCUGATT against Zic5 was 1.41 (inactive); that for GGUUGGAUUCCUGAUAUUATT against Moxd2 was -0.22 (inactive); that for GGUGCCCAUGCUUGUAGGATT against Cstdc1 was 2.03 (active). As to “GCUAUGUGGGAAGUUUCAUTT against Tmem263”, the z-score was 0.924 (inactive). For CCGCCUAAAUGACUUGACATT against Fbxw14 the value was -1.1 (inactive); for GGGUGGACUGAAUGCUGAUTT against Qtrt1, 0.665 (inactive). Regarding CCUGAUCUAAUCCUAAAUGTT against Pgr, the z-score was -0.171 (inactive). In the case of GGGAAGUUUGGUUCUUUGGTT against Msn, the z-score is 0.749 (inactive). For GGUCUUAGAUAAUGUUAGATT against Gpr26 the value was 0.718 (inactive); for CCUGCUAAGAGAGUACUAUTT against Pglyrp2, 1.51 (inactive). In the case of CGUGGUCAUCUGGUAUGAGTT against Zfp653, the z-score is 2.53 (active). Consider CCGAAUAGUAGAUAUUAGATT against Zbtb1, for which the z-score is -0.628 (inactive).

Take GGGCCUUACGUCAUUCUCUTT against Dnajb7: the z-score was -0.319 (inactive).

The record behind these values is PubChem BioAssay AID1508600 (Functional Genomics Laboratory (NCATS/FGL), 2020).
